This is an account of results in PubChem BioAssay.

This assay has as its system Lefty1. The assay can be described thus: Lefty1 binders on small-molecule microarrays, primary screen, biochemical, small-molecule microarray, 635/667 nm fluorescence (AID 1139). The conditions noted are these: small-molecule microarray binding, fluorescence 635/667; higher = more signal.
As for `C=CCN1C(=O)[C@@]2(CCC(=O)OC(C)(C)C)N=C(c3ccc(OCCCO)cc3)O[C@H]2c2ccccc21`, the composite z-score amounted to 0.319.

On to `C=CCNC(=O)[C@@H]1[C@H]2C(=O)O[C@H](c3ccccc3)[C@H](c3ccccc3)N2[C@H](c2ccccc2OCCO)[C@@]12C(=O)N(C(=O)OCCOC)c1ccc(C#CC3=CCCCC3)cc12`, for which the composite z-score was found to be 0.949. Consider `COc1ccc(C(O)C2C=CC3C(=O)N(c4ccccc4)C(=O)C3N2Nc2ccc(C#N)cc2)c2ccccc12` (stereo not given), for which the composite z-score was 0.392. `COCCOC(=O)N1C(=O)[C@@]2(c3cc(C#CC4(O)CCCCCC4)ccc31)[C@H](c1ccccc1OCCO)N1[C@H](c3ccccc3)[C@H](c3ccccc3)OC(=O)[C@H]1[C@@H]2C(N)=O` registered a composite z-score of 1.56.

The compound `C[C@]1(C(=O)NC2CC2)c2ccccc2C(=O)N(Cc2ccc(OC(F)(F)F)cc2)[C@H]1c1ccc(CO)cc1` yielded a composite z-score of -0.858. `C#CCNC(=O)[C@H](Cc1ccccc1)NC(=O)[C@@H](N=[N+]=[N-])C(C)C`: the composite z-score worked out at 0.343. As for `CC(C)(C)OC(=O)CC[C@]1(C(=O)NCCN2CCOCC2)N=C(c2ccc(OCCCO)cc2)O[C@H]1c1ccccc1`, the figure is -0.964; as for `[N-]=[N+]=NCc1ccccc1C[C@]1(C(=O)NCC(O)CO)N=C(c2ccc(OCCCO)cc2)O[C@H]1c1ccccc1CN=[N+]=[N-]` (stereo not given in full), -0.204.

Consider `COc1cc2c(cc1OC)CN(C(=O)[C@@H]1[C@H]3C(=O)O[C@H](c4ccccc4)[C@H](c4ccccc4)N3[C@H](c3ccccc3OCCO)[C@@]13C(=O)Nc1ccc(C#CC4(O)CCCCCC4)cc13)CC2`, for which the composite z-score is 0.895. Regarding `C[C@@H](OCc1ccccc1)C1NC(=O)[C@@]23C(=O)N[C@@H](Cc4ccccc4)C2[C@H](C)[C@@]2(C)O[C@H]2C3/C=C/C/C=C\CNC(=O)CNC1=O` (stereo not given in full), the composite z-score is -0.339.
